Results published in PubChem BioAssay (NCI).
This is part of a sample that, as a whole, favours compounds with a hit. Of some 83,000 tested, about 20% had one in any assay.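 48-hour exposure, single concentration, 96-well plates; percent growth endpoint where 0 means no net growth. Active: below 10.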 Unmarked numbers belong to inactive results. Activity calls are given as the source filed them.

Columns and labels:
Test in all cases: NCI-60 one-dose screen, 48 h (100 = growth as untreated, 0 = no growth, -100 = all killed)
Conditions in all cases: 10 µM unless noted
RPMI-8226 leukemia = tested on: RPMI-8226 leukemia
OVCAR-8 ovarian = tested on: OVCAR-8 ovarian
OVCAR-5 ovarian = tested on: OVCAR-5 ovarian
OVCAR-4 ovarian = tested on: OVCAR-4 ovarian
SK-OV-3 ovarian = tested on: SK-OV-3 ovarian
IGROV1 ovarian = tested on: IGROV1 ovarian
OVCAR-3 ovarian = tested on: OVCAR-3 ovarian
HS 578T breast = tested on: HS 578T breast
NCI/ADR-RES ovarian = tested on: NCI/ADR-RES ovarian
T-47D breast = tested on: T-47D breast

Structure (SMILES) | growth (RPMI-8226 leukemia) | growth (OVCAR-8 ovarian) | growth (OVCAR-5 ovarian) | growth (OVCAR-4 ovarian) | growth (SK-OV-3 ovarian) | growth (IGROV1 ovarian) | growth (OVCAR-3 ovarian) | growth (HS 578T breast) | growth (NCI/ADR-RES ovarian) | growth (T-47D breast)
CCCCSc1cc(C)nc(N)n1 | 73.4% | 107% | 94% | 98.1% | 97.8% | 100% | 103% | 92.3% | 95% | 96.4%
Cc1nc2cc(NC(=O)CN3CCN(CCN4C(=O)c5cccc6cccc(c56)C4=O)CC3)ccc2s1 | 28.9% | 30.2% | 72% | 61.4% | 66.3% | 44% | 74.3% | 69.5% | 45.9% | 50.7%
COc1ccc2c3c(c(OCCCN(C)C)nc2c1)-c1ccc(Cl)cc1C3=O | -17.3% (active) | -38.6% (active) | -43.3% (active) | -8.75% (active) | 55.5% | 30.8% | -46.4% (active) | 68.7% | 7.12% (active) | 72.7%
O=C(/C=C/c1cccnc1)NCCCCC1CCCN(C(=O)c2ccccc2)C1 (stereo not given) | 36.9% | 22% | 96.1% | 89.2% | 91.6% | 33.8% | 74.7% | 52.2% | 32.1% | 47.3%
O=C1CC(=O)N(c2ccccc2)O1 | 105% | 103% | 92.9% | 110% | 98.4% | 99% | 118% | 110% | 101% | 97.5%
C/C(=C\CCc1ccsc1)CC/C=C(\C)CCCN1CCN(CCO)CC1 | -18.9% (active) | 59.3% | 71.8% | 41.9% | 77.4% | 52.8% | 64.6% | 49.5% | 56.3% | 36.2%
O=C1NCC(Nc2ccc(Br)cc2Cl)C(=O)N1 (stereo not given) | 110% | 130% | 100% | 111% | 105% | 108% | 114% | 105% | 107% | 99.6%
CCCCCCOc1ccc(/C=N/NC(N)=S)cc1 | 7.2% (active) | 70.6% | 84.5% | 26.5% | 90.6% | 13.9% | 28.5% | 61.8% | 58.5% | 24%
O=C1/C(=C/c2ccc([N+](=O)[O-])s2)Oc2ccc(Br)cc21 | -6.04% (active) | -6.92% (active) | -66.8% (active) | -75.8% (active) | -34.3% (active) | -45.9% (active) | -65.3% (active) | 16.2% | -31.2% (active) | -55.7% (active)
COC(=O)CC1=C(C)/C(=C/c2[nH]c(-c3ccc[nH]3)cc2OC)N=C1C | -55.3% (active) | 6.58% (active) | 18.7% | 10.5% | 20.2% | 11.3% | -17.7% (active) | -14.9% (active) | 5.14% (active) | 0.172% (active)
Cc1[nH]n(C(N)=S)c(=O)c1N=Nc1ccc(F)c(Cl)c1 | 78.2% | 91.2% | 102% | 94.9% | 280% | 102% | 88.3% | 127% | 117% | 249%
CN(C)c1ccc(/C=C(\C#N)c2nc3ccccc3c(=O)[nH]2)cc1 | 140% | 97.1% | 86.8% | 29.9% | 114% | -10.8% (active) | 114% | 71.4% | 76.9% | 92.1%
C/C(=C\CCc1ccoc1)CC/C=C(\C)CCCN1CCC(CO)CC1 | 3.35% (active) | 77.7% | 76.4% | 52.5% | 65.1% | 67.8% | 82.4% | 57.5% | 73.4% | 35.9%
Nc1nc(SCc2ccccc2Cl)c(-c2ccccc2)c(SCc2ccccc2Cl)n1 | 81.8% | 98.4% | 84.9% | 95.8% | 82.7% | 97.4% | 101% | 93.4% | 90.7% | 58.4%
c1ccc(-c2nnc(Nc3nnc(-c4ccccc4)s3)s2)cc1 | 87.8% | 103% | 100% | 101% | 96.8% | 86.7% | 105% | 100% | 118% | 93.8%
COc1ccc(-c2csc(NC(=O)c3cc(O)c(O)c(O)c3)n2)cc1 | 41.1% | 57.6% | 86.1% | 58.6% | 77.5% | 46.4% | 72.6% | 101% | 62.2% | 44.7%
C/C(=N/N=C(N)N)c1ccc(Cl)cc1 | 89.8% | 110% | 87.8% | 92.9% | 89.5% | 14.6% | 110% | 272% | 86.5% | 79.3%
O=[N+]([O-])c1ccc(N/N=C/c2c(O)ccc3ccccc23)nc1 | 31% | 34.9% | 77.5% | 21.2% | 50.9% | 18.5% | 20.3% | 117% | 27.3% | 47.4%
COc1cc(/C=C/c2nnc(-c3cc(-c4ccccc4)n[nH]3)o2)cc(OC)c1OC | 83% | 80.8% | 101% | 100% | 88.7% | 110% | 107% | 99.7% | 86.7% | 73.2%
COc1ccc2nc3cc(Cl)ccc3c(N3CCN(c4ccnc(Nc5ccc(F)cc5)n4)CC3)c2c1 | 63.4% | 75.8% | 95% | 64.8% | 111% | 87.5% | 82.4% | 94.2% | 71.3% | 54.5%
Nc1nc(SCC2(CCl)COC2)c2[nH]cnc2n1 | 96.4% | 95.8% | 100% | 86.8% | 92.9% | 101% | 109% | 89.4% | 109% | 100%
N#Cc1c(N2CCOCC2)nc2sc3cc(Cl)ccc3n2c1=N | 94.4% | 95.7% | 95.2% | 102% | 67.3% | 67.2% | 104% | 66.8% | 99% | 33.1%
COC(=O)c1ccc2c(c1)nc(-c1ccc(O)c(OC)c1)n2-c1cc(C(C)(C)C)[nH]n1 | 72.8% | 98.8% | 117% | 111% | 133% | 101% | 98.1% | 98.2% | 98.4% | 92.3%
CNc1ccc(CSc2ccc(Cl)cc2)cc1 | 35.8% | 103% | 90.2% | 85.6% | 107% | 81.9% | 109% | 123% | 97% | 80.3%
CCC(C)CC(C)C(=O)c1c(O)ccn(O)c1=O (stereo not given) | 11.7% | 17.8% | 72.8% | 30.3% | 65.3% | 24.2% | 19% | 62% | 4.73% (active) | 35.5%
O=C(Nc1ccc(Cl)cc1)Nc1ccc(Oc2nncc3ccccc23)cc1 | -0.0795% (active) | 19.4% | -16% (active) | -20.8% (active) | 56.7% | 8.16% (active) | -62.8% (active) | 37.5% | 37.6% | 10.2%
Clc1nc(Cl)c2ncn(-c3ccccc3)c2n1 | 108% | 51.4% | 102% | 68.9% | 88.4% | -48.8% (active) | 54.9% | 12.4% | 92.6% | 50.6%
O=C(Nc1cccc(C(F)(F)F)c1)Nc1ccc(OCc2nnc(-c3ccc(Cl)cc3)o2)c(F)c1 | 41.3% | 58.2% | 75.9% | 75% | 79.5% | 90% | 85.8% | 91.7% | 73.1% | 61.6%
